From PubChem BioAssay AID651956 (Broad Institute, 2012)
Potency and affinity values are given separately. Results filed as inconclusive are left out. Calls of active or inactive are those of the source.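 How the source made its calls: active means in every test run, a fitted half-maximal concentration for signal decrease at or below twice the highest tested concentration; inconclusive means runs disagree, flat 30 to 70% decrease, or poor fit; inactive means the rest.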

Test: miR-122 activators in hepatoma reporter cells, dose response, cell-based, Huh7 psiCHECK-miR122, Renilla luciferase, cherry-picked (AID 651956);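 further: Renilla luciferase from a miR-122 sensor reporter so lower signal means miR-122 activation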
Conditions: 48 h; series mostly up to 35 µM

outcome, inactive:
Cc1ccc(OCC(O)Cn2c(=N)n(Cc3ccccc3)c3ccccc32)cc1 (centres undefined)
Cc1ccc(C2CC(C(F)(F)F)n3nc(C(=O)NCc4ccco4)cc3N2)cc1 (centres undefined)
O=C(COC(=O)Cc1ccc(S(=O)(=O)N2CCOCC2)s1)Nc1ccc2c(c1)OCO2
CN1C(=O)c2cc(NC(=O)c3cccs3)ccc2OC[C@H]2O[C@@H](CC(=O)NCCN3CCCCC3)CC[C@@H]21
CCN(C[C@H]1N[C@@H](CO)[C@@H]1c1ccc(C2=CCCC2)cc1)C(=O)c1ccncc1
O=C(Nc1ccccc1F)N1C[C@H]2[C@@H](c3ccccc31)[C@@H](CO)N2C(=O)C1CC1
CN(C(=O)c1ccccc1Cl)C1CCCCC1
COCC(=O)N1[C@H](CO)[C@@H](c2ccccc2)[C@H]1CNC(=O)c1ccccn1
CCC(=O)N(C)C[C@@H]1[C@@H](c2ccccc2)[C@H](CO)N1Cc1cccnc1
COC(=O)C[C@@H]1CC[C@H]2[C@@H](COc3ccc(NC(=O)c4ccc(C(F)(F)F)cc4)cc3C(=O)N2C)O1
CO[C@@H]1CN(C)C(=O)c2ccc(NC(=O)c3nc4ccccc4s3)cc2OC[C@H](C)N(Cc2cccnc2)C[C@H]1C
COc1ccccc1CNc1nc(Nc2ccccc2Cl)c2sccc2n1
COc1cc(-c2nnc(-c3ccco3)o2)ccc1OCc1ccccc1
CN1C(=O)c2cc(NC(=O)c3cccc(F)c3)ccc2OC[C@@H]2O[C@@H](CC(=O)NC3CCC3)CC[C@@H]21
